Data as given in PubChem BioAssay AID1159580 (chemical genetic matrix, 2015).
Several values for one entry are separate records, joined by “and”; a condition that tells them apart may be missing. Equal values may be shown once. Out of some 5,500 compounds screened, about 2,000 (36%) were called active. Another 18% or so got no clear call; they are omitted. Rule as the data show it: active = normalized growth mostly below about 0.91 (no sharp cut-off); inconclusive = no clear call, values can overlap the other calls; inactive = mostly above about 0.92. Some of the results follow.

Assay: chemical genetic growth profiling, strain panel (AID 1159580);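 also: tested at 20 µM; growth read once vehicle control cultures reached saturation at 30 °C; 1 = growth at the plate median or of vehicle wells; lower values mean less growth of the strain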
Conditions: S. cerevisiae deletion strains, growth OD

Measured: normalized growth

CC12CCC(CC1)C(C)(C)O2
inactive: locus YAL013W, strain DEP1, active compounds read low 1 | locus YAL021C, strain ccr4, active compounds read low 0.963 | locus YAL026C, strain drs2, active compounds read low 0.973 | locus YAL030W, strain snc1, active compounds read low 0.998 | locus YBL061C, strain skt5, active compounds read low 0.967 | locus YBR009C, strain hhf1, active compounds read low 0.994 | locus YBR021W, strain FUR4, active compounds read low 1.02 | locus YBR023C, strain chs3, active compounds read low 0.974 | locus YBR171W, strain sec66, active compounds read low 0.966 | locus YBR229C, strain ROT2, active compounds read low 1 | locus YBR231C, strain swc5, active compounds read low 1.02 | locus YBR279W, strain paf1, active compounds read low 0.988 | locus YCL011C, strain gbp2, active compounds read low 0.974 | locus YCL016C, strain dcc1, active compounds read low 0.986 | locus YCL029C, strain bik1, active compounds read low 1.01 | locus YCL061C, strain MRC1, active compounds read low 0.968 | locus YCL069W, strain vba3, active compounds read low 0.977 | locus YCR088W, strain abp1, active compounds read low 0.985 | locus YDL005C, strain med2, active compounds read low 0.975 | locus YDL035C, strain GPR1, active compounds read low 0.999 | locus YDL040C, strain nat1, active compounds read low 0.997 | locus YDL074C, strain BRE1, active compounds read low 1.02 | locus YDL101C, strain DUN1, active compounds read low 1 | locus YDL185W, strain tfp1, active compounds read low 1.01 | locus YDL192W, strain arf1, active compounds read low 1.02 | locus YDR001C, strain nth1, active compounds read low 0.995 | locus YDR069C, strain doa4, active compounds read low 0.966 | locus YDR101C, strain arx1, active compounds read low 0.996 | locus YDR137W, strain rgp1, active compounds read low 1.04 | locus YDR150W, strain NUM1, active compounds read low 1 | locus YDR159W, strain sac3, active compounds read low 1.01 | locus YDR162C, strain NBP2, active compounds read low 0.978 | locus YDR195W, strain ref2 0.982 | locus YDR297W, strain sur2, active compounds read low 0.985 | locus YDR318W, strain mcm21, active compounds read low 1.02 | locus YDR334W, strain swr1, active compounds read low 0.974 | locus YDR335W, strain msn5, active compounds read low 0.985 | locus YDR388W, active compounds read low 1.02 | locus YDR392W, strain spt3, active compounds read low 0.935 | locus YDR502C, strain sam2, active compounds read low 1.01 | locus YEL003W, strain gim4, active compounds read low 0.989 | locus YEL037C, strain rad23, active compounds read low 0.97 | locus YEL061C, strain CIN8 (second series), active compounds read low 0.98 | locus YEL061C, strain CIN8, active compounds read low 1 | locus YER015W, strain faa2, active compounds read low 0.979 | locus YER016W, strain bim1, active compounds read low 0.992 | locus YER110C, active compounds read low 1.02 | locus YER111C, strain swi4, active compounds read low 0.97 | locus YER155C, strain BEM2 (second series), active compounds read low 0.977 | locus YER155C, strain BEM2, active compounds read low 1.01 | locus YER167W, strain BCK2, active compounds read low 1 | locus YFR010W, strain ubp6, active compounds read low 0.967 | locus YGL078C, strain dbp3, active compounds read low 1.03 | locus YGL086W, strain mad1, active compounds read low 0.986 | locus YGL167C, strain pmr1, active compounds read low 0.979 | locus YGL173C, strain kem1, active compounds read low 0.971 | locus YGL227W, strain vid30, active compounds read low 0.986 | locus YGL240W, strain doc1, active compounds read low 0.997 | locus YGL248W, strain PDE1, active compounds read low 1.01 | locus YGL253W, strain hxk2, active compounds read low 0.963 | locus YGR078C, strain PAC10, active compounds read low 1 | locus YGR135W, strain pre9, active compounds read low 1.06 | locus YGR229C, strain SMI1, active compounds read low 0.999 | locus YGR252W, strain gcn5, active compounds read low 1.04 | locus YHR013C, strain ard1, active compounds read low 0.967 | locus YHR027C, strain rpn1, active compounds read low 0.984 | locus YHR030C, strain SLT2, active compounds read low 1.01 and 0.978 | locus YHR079C, strain IRE1 (second series), active compounds read low 1.01 | locus YHR079C, strain IRE1, active compounds read low 0.993 | locus YHR094C, strain hxt1, active compounds read low 1.02 | locus YHR129C, strain ARP1, active compounds read low 1.01 | locus YHR142W, strain chs7, active compounds read low 0.979 | locus YHR200W, strain rpn10, active compounds read low 1.01 | locus YIL066C, strain RNR3, active compounds read low 0.998 | locus YIL073C, strain SPO22, active compounds read low 1 | locus YIL125W, strain kgd1, active compounds read low 1.02 | locus YIR030C, strain dcg1, active compounds read low 1.03 | locus YJL092W, strain hpr5, active compounds read low 0.954 | locus YJL095W, strain BCK1 (second series), active compounds read low 0.97 | locus YJL095W, strain BCK1, active compounds read low 1.03 and 0.991 | locus YJL115W, strain asf1, active compounds read low 0.982 | locus YJL129C, strain trk1, active compounds read low 0.966 | locus YJL134W, strain LCB3, active compounds read low 1 | locus YJL154C, strain vps35, active compounds read low 0.984 | locus YJL164C, strain tpk1, active compounds read low 0.988 | locus YJL166W, strain qcr8, active compounds read low 0.996 | locus YJL168C, strain set2, active compounds read low 1.04
